Assay results: PMC7862700, “An all-to-all approach to the identification of sequence-specific readers for epigenetic DNA modifications on cytosine”

Experiments:
Assay in all cases: DAPPL (digital affinity profiling via proximity ligation, sequencing); 10 mM Tris-HCl pH 7.5, 50 mM NaCl, 1 mM DTT, 4% glycerol, room temperature, 30 min; GST-TFs on glutathione beads, 16-mer random dsDNA library, 0.1% formaldehyde crosslink after washing; high values mean tight binding
Details in all cases: protein: recombinant; tags: N-terminal GST; dsDNA, one strand shown
ELF1 = ELF1 (Homo sapiens, UniProt P32519 1-619)
Summary of the method: (§1)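 A tag-only sample was pooled with DNA-barcoded human transcription factors that had been expressed in yeast as GST fusions and captured on glutathione beads. The pools were incubated for 30 min at room temperature with 200 nmole of a random double-stranded 16-mer DNA library in Tris/NaCl/DTT/glycerol buffer, then washed, crosslinked with 0.1% formaldehyde, proximity-ligated (BsaI/T4 ligase, 1 h, 37 °C), PCR-amplified and sequenced on an Illumina NextSeq500. Binding signal is each hexamer's read frequency for a factor divided by its frequency for the tag-only sample.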

FEV = target: T1, FEV (Homo sapiens, UniProt Q99581 1-238)
T1 sequence: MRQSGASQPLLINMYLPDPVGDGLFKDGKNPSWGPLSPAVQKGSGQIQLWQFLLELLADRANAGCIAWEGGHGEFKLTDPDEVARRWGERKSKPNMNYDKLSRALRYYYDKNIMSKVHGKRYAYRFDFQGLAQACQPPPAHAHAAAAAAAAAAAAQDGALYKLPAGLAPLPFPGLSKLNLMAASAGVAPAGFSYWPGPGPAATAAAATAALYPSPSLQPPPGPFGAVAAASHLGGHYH
Summary of the method: as §1

ETV5 = ETV5 (Homo sapiens, UniProt P41161 1-510)
Summary of the method: as §1

ELF4 = ELF4 (Homo sapiens, UniProt Q99607 1-663)
Summary of the method: as §1

ELK4 = target: T2, ELK4 (Homo sapiens, UniProt P28324-2 1-405)
T2 sequence: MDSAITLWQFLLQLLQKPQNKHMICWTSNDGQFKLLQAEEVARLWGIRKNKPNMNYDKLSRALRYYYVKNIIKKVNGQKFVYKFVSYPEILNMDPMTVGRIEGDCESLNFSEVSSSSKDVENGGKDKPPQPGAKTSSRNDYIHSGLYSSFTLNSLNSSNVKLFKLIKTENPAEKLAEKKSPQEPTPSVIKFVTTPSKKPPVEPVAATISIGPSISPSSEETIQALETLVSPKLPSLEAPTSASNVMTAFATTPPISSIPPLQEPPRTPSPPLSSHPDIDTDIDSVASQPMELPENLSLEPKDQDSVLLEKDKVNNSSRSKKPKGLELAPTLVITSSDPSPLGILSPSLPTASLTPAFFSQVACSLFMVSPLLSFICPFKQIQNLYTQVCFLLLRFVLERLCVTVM
Summary of the method: as §1

ETV3L = target: T3, ETV3L (Homo sapiens, UniProt Q6ZN32 1-361)
T3 sequence: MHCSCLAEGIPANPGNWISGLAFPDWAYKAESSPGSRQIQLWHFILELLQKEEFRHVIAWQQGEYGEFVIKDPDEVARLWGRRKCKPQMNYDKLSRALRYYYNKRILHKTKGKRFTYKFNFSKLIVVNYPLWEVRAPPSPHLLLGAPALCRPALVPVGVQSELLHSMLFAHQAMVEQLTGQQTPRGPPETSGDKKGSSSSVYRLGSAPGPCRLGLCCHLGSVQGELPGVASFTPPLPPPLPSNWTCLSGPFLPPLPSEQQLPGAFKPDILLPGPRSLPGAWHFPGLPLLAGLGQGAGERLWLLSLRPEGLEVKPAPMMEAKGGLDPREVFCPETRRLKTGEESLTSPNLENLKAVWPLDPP
Summary of the method: as §1

ETS2 = target: T4, ETS2 (Homo sapiens, UniProt P15036 1-469)
T4 sequence: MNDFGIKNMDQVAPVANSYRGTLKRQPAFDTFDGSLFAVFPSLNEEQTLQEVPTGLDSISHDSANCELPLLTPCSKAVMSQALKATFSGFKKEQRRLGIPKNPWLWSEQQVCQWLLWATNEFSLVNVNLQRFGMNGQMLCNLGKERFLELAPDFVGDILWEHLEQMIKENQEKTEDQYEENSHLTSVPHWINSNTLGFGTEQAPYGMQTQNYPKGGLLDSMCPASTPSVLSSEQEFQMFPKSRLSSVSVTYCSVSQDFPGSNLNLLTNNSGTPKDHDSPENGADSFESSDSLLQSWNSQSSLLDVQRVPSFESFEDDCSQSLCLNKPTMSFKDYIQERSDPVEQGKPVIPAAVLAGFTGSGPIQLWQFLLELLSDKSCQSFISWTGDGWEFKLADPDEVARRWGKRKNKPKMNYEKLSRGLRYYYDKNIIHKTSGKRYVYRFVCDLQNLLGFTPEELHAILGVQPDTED
Summary of the method: as §1

ETV6 = ETV6 (Homo sapiens, UniProt P41212 1-452)
Summary of the method: as §1

ELK1 = target: T5, ELK1 (Homo sapiens, UniProt P19419 1-428)
T5 sequence: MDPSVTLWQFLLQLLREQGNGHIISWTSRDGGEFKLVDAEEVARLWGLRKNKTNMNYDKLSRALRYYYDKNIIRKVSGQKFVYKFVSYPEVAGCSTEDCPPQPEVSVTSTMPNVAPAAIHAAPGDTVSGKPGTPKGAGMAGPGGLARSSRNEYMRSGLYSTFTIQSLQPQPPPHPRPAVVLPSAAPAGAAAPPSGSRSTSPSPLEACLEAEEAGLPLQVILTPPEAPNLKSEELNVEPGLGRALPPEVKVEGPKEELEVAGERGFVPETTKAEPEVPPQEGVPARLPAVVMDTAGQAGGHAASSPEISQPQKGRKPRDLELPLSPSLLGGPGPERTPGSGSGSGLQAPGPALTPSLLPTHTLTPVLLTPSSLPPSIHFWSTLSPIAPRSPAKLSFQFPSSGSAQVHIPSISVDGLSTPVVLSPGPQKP
Summary of the method: as §1

ERG = target: T6, ERG (Homo sapiens, UniProt P11308 1-479)
T6 sequence: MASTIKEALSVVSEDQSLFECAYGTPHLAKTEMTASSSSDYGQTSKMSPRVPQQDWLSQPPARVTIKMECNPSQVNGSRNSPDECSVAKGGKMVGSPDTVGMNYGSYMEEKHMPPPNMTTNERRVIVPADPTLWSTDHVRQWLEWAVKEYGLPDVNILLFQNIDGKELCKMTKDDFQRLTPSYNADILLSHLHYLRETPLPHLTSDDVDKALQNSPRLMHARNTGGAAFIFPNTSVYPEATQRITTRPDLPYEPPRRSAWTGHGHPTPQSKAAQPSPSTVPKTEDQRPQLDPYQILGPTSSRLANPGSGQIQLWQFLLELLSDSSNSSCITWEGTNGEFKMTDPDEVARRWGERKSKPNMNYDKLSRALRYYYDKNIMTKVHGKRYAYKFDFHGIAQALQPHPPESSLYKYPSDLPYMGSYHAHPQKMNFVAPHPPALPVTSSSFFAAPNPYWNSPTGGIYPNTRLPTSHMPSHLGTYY
Summary of the method: as §1

SPIB = SPIB (Homo sapiens, UniProt Q01892 1-262)
Summary of the method: as §1

ETV1 = ETV1 (Homo sapiens, UniProt P50549 1-477)
Summary of the method: as §1

ERF = target: T7, ERF (Homo sapiens, UniProt P50548 1-548)
T7 sequence: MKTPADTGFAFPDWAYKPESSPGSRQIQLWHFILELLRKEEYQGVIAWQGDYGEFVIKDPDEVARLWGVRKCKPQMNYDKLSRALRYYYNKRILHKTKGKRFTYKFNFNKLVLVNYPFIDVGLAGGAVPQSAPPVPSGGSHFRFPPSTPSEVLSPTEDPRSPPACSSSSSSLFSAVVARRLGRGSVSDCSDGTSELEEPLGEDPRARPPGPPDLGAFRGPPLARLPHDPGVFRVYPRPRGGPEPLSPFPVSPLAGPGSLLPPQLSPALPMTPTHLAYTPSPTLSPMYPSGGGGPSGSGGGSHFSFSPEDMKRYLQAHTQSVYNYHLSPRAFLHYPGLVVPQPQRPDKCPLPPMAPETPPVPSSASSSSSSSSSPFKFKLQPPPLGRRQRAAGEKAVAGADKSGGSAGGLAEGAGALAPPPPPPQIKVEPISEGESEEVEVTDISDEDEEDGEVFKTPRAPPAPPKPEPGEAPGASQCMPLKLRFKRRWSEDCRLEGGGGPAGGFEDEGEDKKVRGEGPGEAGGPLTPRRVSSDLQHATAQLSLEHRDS
Summary of the method: as §1

ETV7 = target: T8, ETV7 (Homo sapiens, UniProt Q9Y603 1-341)
T8 sequence: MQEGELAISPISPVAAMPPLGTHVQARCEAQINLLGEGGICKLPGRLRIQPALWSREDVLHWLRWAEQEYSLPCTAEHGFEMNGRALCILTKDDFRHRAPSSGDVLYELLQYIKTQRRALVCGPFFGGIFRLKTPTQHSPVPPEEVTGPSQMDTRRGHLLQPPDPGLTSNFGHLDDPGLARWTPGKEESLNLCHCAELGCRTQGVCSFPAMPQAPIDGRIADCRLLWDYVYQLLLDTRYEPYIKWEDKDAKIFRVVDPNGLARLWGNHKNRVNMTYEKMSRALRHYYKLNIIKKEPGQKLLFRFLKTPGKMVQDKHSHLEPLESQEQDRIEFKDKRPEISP
Summary of the method: as §1

ETV5, sequence (P41161 whole entry): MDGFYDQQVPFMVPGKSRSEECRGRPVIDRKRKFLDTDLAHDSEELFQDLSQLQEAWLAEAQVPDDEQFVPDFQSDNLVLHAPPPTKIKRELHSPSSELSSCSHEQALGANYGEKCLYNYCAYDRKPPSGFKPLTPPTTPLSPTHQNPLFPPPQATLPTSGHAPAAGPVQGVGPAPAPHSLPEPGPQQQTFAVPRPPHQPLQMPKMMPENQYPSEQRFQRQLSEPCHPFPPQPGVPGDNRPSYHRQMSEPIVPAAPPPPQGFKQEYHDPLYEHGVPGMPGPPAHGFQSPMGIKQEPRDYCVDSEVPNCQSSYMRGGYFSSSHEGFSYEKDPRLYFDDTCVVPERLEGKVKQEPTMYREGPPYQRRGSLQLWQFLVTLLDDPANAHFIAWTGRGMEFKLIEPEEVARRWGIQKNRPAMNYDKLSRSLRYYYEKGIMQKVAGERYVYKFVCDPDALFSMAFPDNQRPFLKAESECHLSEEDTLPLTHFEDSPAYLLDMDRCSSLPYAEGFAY
ELF1, sequence (P32519 whole entry, the tested form may be a part): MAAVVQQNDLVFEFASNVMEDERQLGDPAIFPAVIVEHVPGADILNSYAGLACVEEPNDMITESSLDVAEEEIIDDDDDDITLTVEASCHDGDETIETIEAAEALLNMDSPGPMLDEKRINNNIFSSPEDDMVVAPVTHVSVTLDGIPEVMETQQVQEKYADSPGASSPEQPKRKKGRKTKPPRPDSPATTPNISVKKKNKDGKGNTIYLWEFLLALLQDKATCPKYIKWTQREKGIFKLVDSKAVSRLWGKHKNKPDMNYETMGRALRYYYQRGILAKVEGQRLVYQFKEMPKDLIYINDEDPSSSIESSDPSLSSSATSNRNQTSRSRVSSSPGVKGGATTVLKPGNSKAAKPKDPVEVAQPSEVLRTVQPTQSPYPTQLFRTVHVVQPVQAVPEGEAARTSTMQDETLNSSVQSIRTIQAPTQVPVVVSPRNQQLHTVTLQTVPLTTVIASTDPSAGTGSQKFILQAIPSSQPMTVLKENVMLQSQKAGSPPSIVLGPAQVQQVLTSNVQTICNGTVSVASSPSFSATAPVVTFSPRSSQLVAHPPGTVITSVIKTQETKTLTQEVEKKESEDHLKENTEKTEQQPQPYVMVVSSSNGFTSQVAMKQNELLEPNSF
ETV1, sequence (P50549 whole entry): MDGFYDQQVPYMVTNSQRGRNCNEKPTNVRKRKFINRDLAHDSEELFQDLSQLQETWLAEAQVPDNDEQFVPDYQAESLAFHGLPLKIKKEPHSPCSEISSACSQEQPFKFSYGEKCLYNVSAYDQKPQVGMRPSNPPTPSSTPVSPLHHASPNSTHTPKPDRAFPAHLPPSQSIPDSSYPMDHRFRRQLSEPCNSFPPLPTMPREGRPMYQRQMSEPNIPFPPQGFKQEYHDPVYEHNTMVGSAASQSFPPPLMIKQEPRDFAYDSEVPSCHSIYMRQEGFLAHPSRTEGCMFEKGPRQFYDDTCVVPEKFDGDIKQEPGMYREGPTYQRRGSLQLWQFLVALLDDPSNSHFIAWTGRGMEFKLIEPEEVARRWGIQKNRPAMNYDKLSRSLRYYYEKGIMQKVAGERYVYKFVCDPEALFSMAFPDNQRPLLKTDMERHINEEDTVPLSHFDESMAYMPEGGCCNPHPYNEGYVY
SPIB, sequence (Q01892 whole entry): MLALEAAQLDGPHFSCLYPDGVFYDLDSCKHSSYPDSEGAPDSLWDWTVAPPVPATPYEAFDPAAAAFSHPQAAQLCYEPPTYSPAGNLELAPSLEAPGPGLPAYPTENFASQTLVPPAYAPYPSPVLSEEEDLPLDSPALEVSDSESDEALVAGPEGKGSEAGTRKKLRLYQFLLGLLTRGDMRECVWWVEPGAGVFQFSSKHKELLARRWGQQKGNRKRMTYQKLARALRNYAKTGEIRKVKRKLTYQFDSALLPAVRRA
ETV6, sequence (P41212 whole entry): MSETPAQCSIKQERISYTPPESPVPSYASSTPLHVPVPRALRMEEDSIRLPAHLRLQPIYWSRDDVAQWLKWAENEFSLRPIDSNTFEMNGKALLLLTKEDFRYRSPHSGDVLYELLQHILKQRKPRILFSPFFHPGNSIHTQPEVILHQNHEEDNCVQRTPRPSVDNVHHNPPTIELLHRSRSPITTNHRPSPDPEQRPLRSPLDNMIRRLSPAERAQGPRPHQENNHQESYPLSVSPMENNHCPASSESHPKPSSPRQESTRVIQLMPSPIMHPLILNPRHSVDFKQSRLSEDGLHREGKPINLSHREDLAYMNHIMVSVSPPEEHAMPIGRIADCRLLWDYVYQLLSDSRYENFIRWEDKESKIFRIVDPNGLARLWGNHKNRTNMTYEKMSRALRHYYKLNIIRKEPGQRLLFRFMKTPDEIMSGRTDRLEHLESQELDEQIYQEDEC
ELF4, sequence (Q99607 whole entry): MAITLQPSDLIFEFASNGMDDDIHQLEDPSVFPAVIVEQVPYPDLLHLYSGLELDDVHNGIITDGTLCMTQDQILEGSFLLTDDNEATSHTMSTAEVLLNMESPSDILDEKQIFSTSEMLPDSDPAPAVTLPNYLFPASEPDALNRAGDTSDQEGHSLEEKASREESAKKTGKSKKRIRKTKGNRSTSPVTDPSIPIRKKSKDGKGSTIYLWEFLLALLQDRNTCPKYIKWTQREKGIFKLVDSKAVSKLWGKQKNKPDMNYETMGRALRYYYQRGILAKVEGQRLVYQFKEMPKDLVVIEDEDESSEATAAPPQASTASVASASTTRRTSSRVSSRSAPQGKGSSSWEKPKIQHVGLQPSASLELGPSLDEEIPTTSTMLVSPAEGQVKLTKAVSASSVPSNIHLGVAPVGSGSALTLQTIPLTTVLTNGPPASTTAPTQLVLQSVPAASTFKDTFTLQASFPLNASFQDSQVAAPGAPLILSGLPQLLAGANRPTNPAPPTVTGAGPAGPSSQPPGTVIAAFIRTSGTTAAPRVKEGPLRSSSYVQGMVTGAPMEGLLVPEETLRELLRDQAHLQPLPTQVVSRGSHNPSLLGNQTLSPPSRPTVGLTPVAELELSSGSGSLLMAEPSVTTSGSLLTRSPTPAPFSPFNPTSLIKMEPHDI

Row | Sequence | binding signal (ELF1) | binding signal (FEV) | binding signal (ETV5) | binding signal (ELF4) | binding signal (ELK4) | binding signal (ETV3L) | binding signal (ETS2) | binding signal (ETV6) | binding signal (ELK1) | binding signal (ERG) | binding signal (SPIB) | binding signal (ETV1) | binding signal (ERF) | binding signal (ETV7)
1 | TGGGCA | 1.06 fold enrichment (6-mer frequency, TF over GST control) | 1.01 fold enrichment (6-mer frequency, TF over GST control) | 1.04 fold enrichment (6-mer frequency, TF over GST control) | 1.04 fold enrichment (6-mer frequency, TF over GST control) | 1.06 fold enrichment (6-mer frequency, TF over GST control) | 1.04 fold enrichment (6-mer frequency, TF over GST control) | 1.04 fold enrichment (6-mer frequency, TF over GST control) | 1.02 fold enrichment (6-mer frequency, TF over GST control) | – | – | – | – | – | –
2 | GGTGGT | 1.01 fold enrichment (6-mer frequency, TF over GST control) | – | 1.04 fold enrichment (6-mer frequency, TF over GST control) | – | 1.08 fold enrichment (6-mer frequency, TF over GST control) | 1.05 fold enrichment (6-mer frequency, TF over GST control) | – | – | 1.03 fold enrichment (6-mer frequency, TF over GST control) | 1.12 fold enrichment (6-mer frequency, TF over GST control) | 1.02 fold enrichment (6-mer frequency, TF over GST control) | 1 fold enrichment (6-mer frequency, TF over GST control) | 1.07 fold enrichment (6-mer frequency, TF over GST control) | 1 fold enrichment (6-mer frequency, TF over GST control)
